Results from the supplement of paper PMC10338343.
± gives the standard deviation.

Each sequence was assayed on MILI (PIWIL2) piRISC loaded with L1MC piRNA (26 nt) (assay: pre-steady-state target cleavage rate (min^-1); guide: L1MC piRNA 5'p-UAACUAAAUACUAUGCAAGCUGUAGG; MIWI and MILI are mouse PIWI proteins and EfPiwi is from a freshwater sponge; tags in brackets are library labels; higher = faster piRNA-guided slicing of the target). Conditions: auxiliary factor: 500 nM mouse GTSF1.
Outline: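 Cleave-'n-Seq used a transcribed, DNA-blocked target RNA library at 0.1 nM and active affinity-purified piRISC with one synthetic guide at 1 nM, with or without 500 nM GTSF1 partner protein, in HEPES–potassium acetate buffer at 33 °C for 0–8 or 0–960 min. Uncleaved targets were sequenced and normalised to depth and to weakly complementary targets, and three trials were pooled with k3 capped at 0.0001 min^-1. The pre-steady-state cleavage rate was estimated by a burst-and-steady-state fit.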

Sequence	pre-steady-state target cleavage rate
UCCUCCUACUCCUUGCAUAGUAUUUAGUAA	0.147 ± 0.017
UCCUCCUACAGCUAGCAUUGUAUUUAGUUA	0.184 ± 0.013
UCCUCCUACAGCUUGCAUAGUAUCUAGUUA	0.176 ± 0.02
UCCUGGAACAGCUUGCAUAGUACUUAGUUA	0.243 ± 0.018
UCCUGGAUGAGCAUGCAAAGUAUUUAGUUA	0.056 ± 0.011
UCCUGGAUGUGCUUGCAUAGUAUGUUAGUUA	0.0646 ± 0.012
UCCUGGAUCAGCUGUGCAUAGUAUUUAGUUA	0.232 ± 0.017
UCCUGCUACAGCUUGCAUAGUAAUUAGUUA	0.271 ± 0.028
UCCUGGAUGUCGCUGCAUAGUAUUUAGUUA	0.0516 ± 0.0095
UCCUGCUACACCUUGCAUAGUAUUUAGUAA	0.192 ± 0.035
UCCUCGUACAGCUUGCAUAGUAUUUAGUAA	0.24 ± 0.014
UCCUGCUACAGCAUGCAUAGUAUUUAGUAA	0.277 ± 0.03
UCCUCCUACAGCUUGUCAUAGUAUUUAGUUA	0.258 ± 0.015
UCCUGGUAGAGCUUGCAUAGUAUAUAGUUA	0.207 ± 0.027
UCCUGCAACAGCUUGGAUAGUAUUUAGUUA	0.251 ± 0.011
UCCUGGAUCAGCAUGCAUAGUUUUUAGUUA	0.0257 ± 0.0092
UCCUGCUACACCUUGCAUUGUAUUUAGUUA	0.151 ± 0.014
UCCUGCUACAGCUUGGAAAGUAUUUAGUUA	0.138 ± 0.012
UCCUCCUACAGCUAGCAUACUAUUUAGUUA	0.0706 ± 0.011
UCCUGGAUCAGCUUGCAGAGUAUUUAGUUA	0.111 ± 0.015

Sequence	pre-steady-state target cleavage rate
UCCUGGAAGAGCUUGCAUAGUAUUUUGUUA	0.21 ± 0.037
UCCUCCUACAGCUUGCAGAGUAUUUAGUUA	0.218 ± 0.021
UCCUCCUACAGGUAGCAUAGUAUUUAGUUA	0.273 ± 0.013
UCCUGGAUCAGCUUGCAUAGUAUUUAGGUA	0.0936 ± 0.021
UCCUGGUAGAGCAUGCAUAGUAUUUAGUUA	0.196 ± 0.018
UCCUGGUACCAGCUUGCAUAGUAUUUAGUUA	0.276 ± 0.043
UCCUGGUACACCUUGCUUAGUAUUUAGUUA	0.134 ± 0.024
UCCUCCUAGUCCUUGCAUAGUAUUUAGUAA	0.102 ± 0.018
UCCUCGAACAGCUUGCAUAGUAUUUAGUAA	0.242 ± 0.015
UCCUGGAUGUGCAUUGCAUAGUAUUUAGUUA	0.182 ± 0.023
UCCUGCUUCAGCUUGCAUACUAUUUAGUUA	0.0698 ± 0.01
UCCUGCUACAGCUUGCAGAGUAUUUAGUUA	0.27 ± 0.028
UCCUGGAUGAGCUAGCAUAGUAUUUAGUUA	0.2 ± 0.018
UCCUGGUACAGCUUGCGUAGUAUUUAGUUA	0.219 ± 0.021
UCCUCCUUCACCUUGCAUAGUAUUUAGUUA	0.212 ± 0.028
UCCUGGAUCAGGUUGCUUAGUAUUUAGUUA	0.189 ± 0.011
UCCUGGUACAGCUUGCAUAGUAUUUAGUUC [g2:g24:cont:t1C]	0.3 ± 0.016
UCCUGGAUGUGGUUGCAUAGUUUUUAGUUA	0.0125 ± 0.0086
UCCUCCUACAGCUUGCAUGUAUUUAGUUA	0.0804 ± 0.012
UCCUGGUUCAGCUUGCAUAGUAUUUAGUUA	0.23 ± 0.022

Same assay, conditions: auxiliary factor: none (no GTSF1)

Sequence	pre-steady-state target cleavage rate
UCCUCCUACUCCUUGCAUAGUAUUUAGUAA	0.00285 ± 0.0024
UCCUCCUACAGCUAGCAUUGUAUUUAGUUA	0.00496 ± 0.0019
UCCUCCUACAGCUUGCAUAGUAUCUAGUUA	0.00564 ± 0.0022
UCCUGGAACAGCUUGCAUAGUACUUAGUUA	0.0101 ± 0.0024
UCCUGGAUGAGCAUGCAAAGUAUUUAGUUA	0.00571 ± 0.002
UCCUGGAUGUGCUUGCAUAGUAUGUUAGUUA	0.00452 ± 0.0032
UCCUGGAUCAGCUGUGCAUAGUAUUUAGUUA	0.0109 ± 0.0034
UCCUGCUACAGCUUGCAUAGUAAUUAGUUA	0.00539 ± 0.0023
UCCUGGAUGUCGCUGCAUAGUAUUUAGUUA	0.00769 ± 0.0026
UCCUGCUACACCUUGCAUAGUAUUUAGUAA	0.00445 ± 0.0026
UCCUCGUACAGCUUGCAUAGUAUUUAGUAA	0.00621 ± 0.0022
UCCUGCUACAGCAUGCAUAGUAUUUAGUAA	0.00478 ± 0.0028
UCCUCCUACAGCUUGUCAUAGUAUUUAGUUA	0.00407 ± 0.0019
UCCUGGUAGAGCUUGCAUAGUAUAUAGUUA	0.00638 ± 0.0021
UCCUGCAACAGCUUGGAUAGUAUUUAGUUA	0.00806 ± 0.0021
UCCUGGAUCAGCAUGCAUAGUUUUUAGUUA	0.00668 ± 0.0023
UCCUGCUACACCUUGCAUUGUAUUUAGUUA	0.0123 ± 0.004
UCCUGCUACAGCUUGGAAAGUAUUUAGUUA	0.00897 ± 0.0022
UCCUCCUACAGCUAGCAUACUAUUUAGUUA	0.0031 ± 0.0022
UCCUGGAUCAGCUUGCAGAGUAUUUAGUUA	0.00641 ± 0.002

Sequence	pre-steady-state target cleavage rate
UCCUGGAAGAGCUUGCAUAGUAUUUUGUUA	0.00584 ± 0.0025
UCCUCCUACAGCUUGCAGAGUAUUUAGUUA	0.00823 ± 0.0022
UCCUCCUACAGGUAGCAUAGUAUUUAGUUA	0.00904 ± 0.0021
UCCUGGAUCAGCUUGCAUAGUAUUUAGGUA	0.00336 ± 0.0026
UCCUGGUAGAGCAUGCAUAGUAUUUAGUUA	0.0109 ± 0.0033
UCCUGGUACCAGCUUGCAUAGUAUUUAGUUA	0.00866 ± 0.0047
UCCUGGUACACCUUGCUUAGUAUUUAGUUA	0.0117 ± 0.0037
UCCUCCUAGUCCUUGCAUAGUAUUUAGUAA	0.0027 ± 0.0023
UCCUCGAACAGCUUGCAUAGUAUUUAGUAA	0.00453 ± 0.0022
UCCUGGAUGUGCAUUGCAUAGUAUUUAGUUA	0.0119 ± 0.0039
UCCUGCUUCAGCUUGCAUACUAUUUAGUUA	0.00358 ± 0.002
UCCUGCUACAGCUUGCAGAGUAUUUAGUUA	0.00514 ± 0.002
UCCUGGAUGAGCUAGCAUAGUAUUUAGUUA	0.00679 ± 0.0019
UCCUGGUACAGCUUGCGUAGUAUUUAGUUA	0.014 ± 0.004
UCCUCCUUCACCUUGCAUAGUAUUUAGUUA	0.00635 ± 0.0025
UCCUGGAUCAGGUUGCUUAGUAUUUAGUUA	0.00878 ± 0.0023
UCCUGGUACAGCUUGCAUAGUAUUUAGUUC [g2:g24:cont:t1C]	0.0117 ± 0.0049
UCCUGGAUGUGGUUGCAUAGUUUUUAGUUA	0.00954 ± 0.0033
UCCUCCUACAGCUUGCAUGUAUUUAGUUA	0.00283 ± 0.0027
UCCUGGUUCAGCUUGCAUAGUAUUUAGUUA	0.0108 ± 0.0032
